We go through 14 molecules from PubChem BioAssay.

The nature of assay [1]: inhibitors of TNFa-induced NFkB p65 translocation, primary screen, imaging, HUVEC, MLSMR starter and 10KST1 sets (AID 438;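 active = inhibition above 20% together with a positive visual image hit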;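 note: compound added about 3h40 before a 20 min TNFalpha stimulation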;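 for inhibition: signal is the nuclear over cytoplasmic p65 intensity ratio per well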). Conditions: HUVEC TNFa-induced p65 nuclear translocation; cell count: measured here: nuclei count (cytotoxicity indicator), at 2.08 µM; inhibition: at 2 µM, stronger effect = higher value, 0% TNFa-plus-vehicle, 100% no-TNFa wells.
Assay [2] can be described thus: reduction of polyQ htt aggregates in cells – imaging, exon1htt(103Q)mCFP cells, high-content imaging, primary screen (AID 483).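 For nuclei count: percent of the per-plate median nuclei count of sample wells.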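 Note: compound exposure lasted 3 days before fixation.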 The following applies: exon1htt(103Q)mCFP cell line, aggregate imaging, at 2 µM; inhibition of aggregation: stronger effect = higher value; nuclei count: measured here: cell count, toxicity.
A short description of assay [3]: endothelial E-selectin expression blockers – imaging, HUVEC, immunofluorescence, MLSMR starter and 10KST1 sets, primary screen (AID 487;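 active = visually confirmed hit in the image check and inhibition above 20%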;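 for inhibition: signal is fraction of cell area covered by stained E-selectin grains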;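 for nuclei count: 100% = median nuclei count of all wells on the same plate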). The following applies: HUVEC TNFalpha-induced E-selectin immunofluorescence imaging, at 2 µM; inhibition: stronger effect = higher value; nuclei count: measured here: cell number, toxicity.
In assay [4] the target is Voltage-gated potassium channel subunit beta-2 (Rattus norvegicus) (UniProt P62483). The assay is described as follows: inhibitors of rat Kvbeta2 reductase activity – biochemical, NADPH fluorescence, primary screen (AID 622;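 active = fluorescence slope higher than the sample average by over 3 SD, cut at about -0.22 in these data, passing the limit was not always enough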;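 note: slope of raw intensity against log time taken from 70 to 1610 s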). The following applies: recombinant KvBeta, 4-cyanobenzaldehyde reduction, at 10 µM, stronger effect = higher value.
Assay [5] has the same target. The assay is described as follows: enhancers of rat Kvbeta2 NADPH turnover – biochemical, NADPH fluorescence, primary screen (AID 623;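 active = NADPH fluorescence slope more negative than the mean of all samples by about 3 SD, 99.7% confidence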;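 note: fluorescence intensity change per second fitted from 20 to 320 s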). Conditions: Recombinant KvBeta, NADPH fluorescence decrease slope, 10 min; at 10 µM; stronger effect = lower value.
The target in assay [6] is Alpha-2C adrenergic receptor (Homo sapiens) (UniProt P18825). The experiment in a line: compounds altering alpha2C-coupled GIRK flux – cell-based, HEK293 alpha2C/GIRK1/2, thallium flux, primary screen (AID 624;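 active = fluorescence slope after compound addition differing from the mean of all screened samples at 99.7% confidence, in either direction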;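 note: slope of fluorescence ratio to pre-addition baseline per second over 15 to 24 s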). The following applies: thallium flux BTC fluorescence, at 10 µM, actives lie on both sides.
A short description of assay [7]: blockers of RIG-like receptor reporter activation – cell-based, Sendai virus stimulus, luciferase, 10K MLSCN set, TLR/RLR signaling modifier project, primary screen (AID 602276;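 active = inhibition at or above 50% at 10 µM; inactive = inhibition below 50%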;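 note: firefly luciferase from ISG56 promoter only with Renilla not read in this screen; 0% = Sendai virus plus DMSO and 100% = medium plus DMSO without virus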). Conditions: HEK293 RL24 IRF3 luciferase reporter, at 10 µM, stronger effect = higher value. For orientation: In a reporter assay the amount or activity of a reporter protein is the signal.
The nature of assay [8]: TLR3 IRF3 reporter activation blockers – cell-based, poly I:C stimulus, luciferase, 10K MLSCN set, primary screen (AID 602277;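 active = inhibition of the reporter signal at or above 50%; inactive = inhibition below 50%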). Conditions: HEK293-TLR3 RL24 IRF3 luciferase reporter, at 10 µM, stronger effect = higher value.

Calls of active or inactive are those of the source.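 Rule for the calls, unless noted: active = visual image review flags a hit and inhibition of aggregation exceeds 20%; inconclusive = visual hit but inhibition at or below 20%; inactive = no hit on visual image review.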

Chain of Voltage-gated potassium channel subunit beta-2 (Rattus norvegicus) (P62483 whole entry, looked up): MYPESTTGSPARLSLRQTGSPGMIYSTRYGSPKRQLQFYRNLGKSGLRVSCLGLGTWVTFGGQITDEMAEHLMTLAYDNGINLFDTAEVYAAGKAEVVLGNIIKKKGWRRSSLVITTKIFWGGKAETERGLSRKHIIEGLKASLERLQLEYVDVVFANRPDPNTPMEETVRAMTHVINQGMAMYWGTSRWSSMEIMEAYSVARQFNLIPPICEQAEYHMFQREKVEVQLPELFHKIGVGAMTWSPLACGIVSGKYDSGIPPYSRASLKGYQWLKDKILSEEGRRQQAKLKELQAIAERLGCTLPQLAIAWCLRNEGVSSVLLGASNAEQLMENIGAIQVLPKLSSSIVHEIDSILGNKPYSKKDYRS
Chain of Alpha-2C adrenergic receptor (Homo sapiens) (P18825 whole entry, looked up): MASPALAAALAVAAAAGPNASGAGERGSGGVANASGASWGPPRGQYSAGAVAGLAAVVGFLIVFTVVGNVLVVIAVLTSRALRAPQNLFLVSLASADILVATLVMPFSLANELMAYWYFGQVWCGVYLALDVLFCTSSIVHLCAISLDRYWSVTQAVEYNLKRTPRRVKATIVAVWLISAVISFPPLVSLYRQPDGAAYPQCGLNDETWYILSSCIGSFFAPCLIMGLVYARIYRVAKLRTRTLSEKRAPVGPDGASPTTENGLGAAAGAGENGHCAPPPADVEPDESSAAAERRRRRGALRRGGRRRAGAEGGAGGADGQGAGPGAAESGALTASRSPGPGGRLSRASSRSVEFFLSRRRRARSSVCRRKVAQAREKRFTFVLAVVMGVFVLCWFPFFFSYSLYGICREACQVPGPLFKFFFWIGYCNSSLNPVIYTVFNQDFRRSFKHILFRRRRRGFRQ

Regarding `CCn1c(C)cc(=S)c2ccccc21`, the cell count in assay [1] came to 587. Besides, the inhibition (usually the change of the read-out against control, counted positive when it falls) in assay [1] was -5.3% (inactive); in assay [3], -56.4% (inactive); in assay [7], 1.4% (inactive); in assay [8], 12.6% (inactive). In addition, the inhibition of aggregation in assay [2] is -16.1% (inactive). The nuclei count stood at 105% in assay [2] and 90.4% in assay [3]. Further, in assay [4], the fluorescence slope is -0.611 (inactive). Further, in assay [5], the NADPH fluorescence slope was -2.2e-05 (inactive). The slope in assay [6] was 0.00608 (inactive).
With `Cc1ccccc1-n1c(SCc2c(C)noc2C)nnc1-c1ccncc1`, the cell count in assay [1] turned out to be 741. In addition, the inhibition in assay [1] is -2.4% (inactive); in assay [3], -87% (inactive); in assay [7], 6.71% (inactive); in assay [8], 30.2% (inactive). The inhibition of aggregation in assay [2] was -10.7% (inactive). For the same molecule, the nuclei count in assay [2] was found to be 103%; in assay [3] it was 115%. Further, the fluorescence slope in assay [4] was -0.304 (inactive). Further, the NADPH fluorescence slope in assay [5] is -5.4e-05 (inactive). Moreover, the slope in assay [6] is 0.00424 (inactive).
As for `Cc1ccc(NC(=O)CSc2nnc(-c3ccccn3)n2C)cc1`, in assay [1], the cell count is 644. Moreover, the inhibition in assay [1] is 14.4% (inactive); in assay [3], 0.6% (inactive); in assay [7] it was 0.794% (inactive); in assay [8] it was -5.25% (inactive). The inhibition of aggregation in assay [2] was 6.7% (inactive). In addition, the results for the nuclei count in assay [2] and in assay [3] were 92.4% and 111%, respectively. Besides, the fluorescence slope in assay [4] was -0.418 (inactive). In assay [5], the NADPH fluorescence slope was -2.7e-05 (inactive). In addition, the slope in assay [6] is 0.00462 (inactive).
Regarding `COc1ccccc1CNC(=O)Nc1cccs1`, the cell count in assay [1] came to 546. The inhibition in assay [1] is -6.3% (inactive); in assay [3] it was -30.8% (inactive); in assay [7], -0.521% (inactive); in assay [8], -0.402% (inactive). In addition, the inhibition of aggregation in assay [2] was 9.4% (inactive). Also, the nuclei count was 118% in assay [2] and 123% in assay [3]. Also, in assay [4], the fluorescence slope is -0.45 (inactive). Besides, the NADPH fluorescence slope in assay [5] is 8.3e-06 (inactive). In addition, the slope in assay [6] is 0.0111 (inactive).
As for `CCOC(=O)CC12CN3CN(C1)CC(CC(=O)OCC)(C3)C2=O`, in assay [1], the cell count was determined as 596. For the same molecule, the inhibition is -28.6% (inactive) in assay [1], -54.7% (inactive) in assay [3], -1.85% (inactive) in assay [7] and 25.3% (inactive) in assay [8]. In assay [2], the inhibition of aggregation was 7.3% (inactive). The values for the nuclei count in assay [2] and in assay [3] were 83.7% and 110%, respectively. In addition, the fluorescence slope in assay [4] is -0.497 (inactive). Moreover, the NADPH fluorescence slope in assay [5] is -2.2e-05 (inactive). Further, the slope in assay [6] was 0.00533 (inactive).
Turning to `Cc1csc2ncc(C(=O)N3CCc4ccccc43)c(=O)n12`, in assay [1], the cell count was 601. Also, the inhibition in assay [1] is 5.3% (inactive); in assay [3] it was 10% (inactive); in assay [7], 11.1% (inactive); in assay [8], 39.2% (inactive). Besides, the inhibition of aggregation in assay [2] was -17% (inactive). For the same molecule, the nuclei count stood at 104% in assay [2] and 110% in assay [3]. The fluorescence slope in assay [4] is -0.551 (inactive). In assay [5], the NADPH fluorescence slope is -4.3e-05 (inactive). Moreover, the slope in assay [6] was 0.00571 (inactive).
For the molecule `CC(=O)c1ccccc1Oc1nc(CN2CCOCC2)nc2scc(-c3cccs3)c12`, the cell count in assay [1] worked out at 330. Besides, the inhibition in assay [1] was -5.7% (inactive); in assay [3] it was -50.4% (inactive); in assay [7], 7.86% (inactive); in assay [8] it was 37.7% (inactive). Moreover, in assay [2], the inhibition of aggregation is 13.6% (inactive). For the same molecule, the nuclei count in assay [2] turned out to be 99.2%; in assay [3], 109%. Also, the fluorescence slope in assay [4] is -0.478 (inactive). Besides, in assay [5], the NADPH fluorescence slope is -1.8e-05 (inactive). Further, the slope in assay [6] was 0.00384 (inactive).
Regarding `CCOc1ccc(NC(=O)CN(C)CC(=O)NC2CCCc3ccccc32)cc1OCC` (centres undefined), in assay [1], the cell count stood at 451. The inhibition was 14.9% (inactive) in assay [1], 10.8% (inactive) in assay [3], 8.91% (inactive) in assay [7] and 26.6% (inactive) in assay [8]. The inhibition of aggregation in assay [2] is -6.5% (inactive). The values for the nuclei count in assay [2] and in assay [3] were 110% and 100%, respectively. Also, the fluorescence slope in assay [4] was -0.288 (inactive). In assay [5], the NADPH fluorescence slope was -1.1e-05 (inactive). For the same molecule, in assay [6], the slope was 0.00604 (inactive).
On to `O=C(O)c1ccc2c(c1)N(Cc1ccccc1F)C(=O)c1ccccc1S2=O` (centres undefined), for which the cell count in assay [1] turned out to be 585. The inhibition in assay [1] was -1.2% (inactive); in assay [3], -49.8% (inactive); in assay [7], 11.3% (inactive); in assay [8] it was 7.14% (inactive). Further, the inhibition of aggregation in assay [2] is 17.9% (inactive). The nuclei count is 64.2% in assay [2] and 107% in assay [3]. For the same molecule, the fluorescence slope in assay [4] is -0.537 (inactive). The NADPH fluorescence slope in assay [5] is -5.5e-07 (inactive). Further, the slope in assay [6] is 0.0062 (inactive).
`COc1ccc(S(=O)(=O)N2CCCC2C(=O)Nc2ccc(C)cc2)cc1` (centres undefined): the cell count in assay [1] is 469. Also, the inhibition was 42.3% (active) in assay [1], -11.9% (inactive) in assay [3], 12.2% (inactive) in assay [7] and 7.96% (inactive) in assay [8]. The inhibition of aggregation in assay [2] was -25% (inactive). The nuclei count in assay [2] was 130%; in assay [3], 73.3%. Further, in assay [4], the fluorescence slope is -0.498 (inactive). In addition, in assay [5], the NADPH fluorescence slope is -5.1e-05 (inactive). In addition, in assay [6], the slope is 0.00758 (inactive).
Turning to `CCOC(=O)N1CCN(C(=O)CSc2nnc(-c3cc(OC)cc(OC)c3)o2)CC1`, the cell count in assay [1] came out at 228. Moreover, the inhibition in assay [1] is 8.2% (inactive); in assay [3] it was -54.1% (inactive); in assay [7], 12.2% (inactive); in assay [8], 29.1% (inactive). Further, the inhibition of aggregation in assay [2] is -10.3% (inactive). Moreover, the nuclei count in assay [2] is 67.5%; in assay [3], 99.6%. The fluorescence slope in assay [4] is -0.398 (inactive). Besides, in assay [5], the NADPH fluorescence slope is -5.6e-05 (inactive). Besides, the slope in assay [6] was 0.00254 (inactive).
For the molecule `NC(=O)c1ccccc1NC(=O)CN1CCOCC1`, the cell count in assay [1] was 658. Besides, the inhibition in assay [1] is -24.7% (inactive); in assay [3] it was -46.9% (inactive); in assay [7], 21.2% (inactive); in assay [8], 20.7% (inactive). For the same molecule, the inhibition of aggregation in assay [2] was -45.9% (inactive). Besides, the nuclei count in assay [2] amounted to 124%; in assay [3] it was 105%. Further, the fluorescence slope in assay [4] was -0.492 (inactive). In assay [5], the NADPH fluorescence slope was -3.8e-05 (inactive). In assay [6], the slope is 0.00501 (inactive).
In the case of `CCOC(=O)C1=C(CS(=O)(=O)c2ccc(F)c(C)c2)NC(=O)NC1c1ccc(O)c(O)c1` (centres undefined), in assay [1], the cell count amounted to 619. The inhibition in assay [1] is -0.8% (inactive); in assay [3], -35.7% (inactive); in assay [7] it was -1.61% (inactive); in assay [8], 5.18% (inactive). Moreover, the inhibition of aggregation in assay [2] is 8.1% (inactive). The nuclei count in assay [2] was determined as 112%; in assay [3], 116%. For the same molecule, the fluorescence slope in assay [4] was -0.576 (inactive). For the same molecule, the NADPH fluorescence slope in assay [5] was -2.4e-05 (inactive). In assay [6], the slope is 0.00703 (inactive).
With `Cc1cccc(NC(=O)c2cc(NC(=O)c3ccco3)ccc2Cl)n1`, in assay [1], the cell count is 678. Also, the inhibition is -2.8% (inactive) in assay [1], 19.9% (inactive) in assay [3], 1.7% (inactive) in assay [7] and -7.38% (inactive) in assay [8]. Also, the inhibition of aggregation in assay [2] was 16.4% (inactive). The nuclei count amounted to 83.5% in assay [2] and 98% in assay [3]. Moreover, the fluorescence slope in assay [4] was -0.529 (inactive). Further, the NADPH fluorescence slope in assay [5] was 1.5e-06 (inactive). Also, the slope in assay [6] is 0.00521 (inactive).
